Shown are actives, neighbours in structure and some others; about 7.5% of the full set was active somewhere.
FLuc counter: firefly luciferase modulation, counter-screen for miR-21 project. P08659. purified FLuc, Km substrates, luminescence inhibition. Potency, µM (highest dose often 57.5 µM), without a hit: top-dose activity change, negative = inhibition, actives largely listed as inhibitors. 6.9% of 360,000 active;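 also: plate controls were vehicle for no effect and reference inhibitor for full effect; nearly all actives have a fitted effect of over 55% in size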
Target sequence (P08659 whole entry, looked up): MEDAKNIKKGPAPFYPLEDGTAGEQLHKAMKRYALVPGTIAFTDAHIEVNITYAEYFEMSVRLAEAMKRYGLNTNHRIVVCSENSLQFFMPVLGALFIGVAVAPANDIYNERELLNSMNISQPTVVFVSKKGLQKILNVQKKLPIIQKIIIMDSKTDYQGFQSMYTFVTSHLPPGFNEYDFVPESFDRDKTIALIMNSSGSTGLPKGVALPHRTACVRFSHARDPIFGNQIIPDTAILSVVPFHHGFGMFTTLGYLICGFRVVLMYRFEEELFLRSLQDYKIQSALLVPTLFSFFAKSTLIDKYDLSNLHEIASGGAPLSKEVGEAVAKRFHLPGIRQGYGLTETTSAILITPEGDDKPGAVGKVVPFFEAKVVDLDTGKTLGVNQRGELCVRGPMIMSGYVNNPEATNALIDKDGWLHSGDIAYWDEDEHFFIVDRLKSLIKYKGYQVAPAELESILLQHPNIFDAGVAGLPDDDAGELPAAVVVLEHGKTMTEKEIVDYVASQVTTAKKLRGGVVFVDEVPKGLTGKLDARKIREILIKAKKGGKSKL
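Purified P. pyralis luciferase (10nM final) with 10uM D-luciferin and 10uM ATP (Km levels) in 50mM Tris acetate pH 7.5, 10mM Mg acetate, 0.01% Tween-20, 0.05% BSA; qHTS 6-point titration, ~60 µM downward; luminescence read.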
Rab9 prom act: Rab9 promoter activation; Potency, µM (series often up to 9.22 µM), without a hit: at the top dose activation, negative = inhibition, actives largely listed as activators; 2.8% of 320,000 active; Huh7 Rab9 promoter-luciferase reporter, luminescence, 24 h; also: % of control where 0% means no effect; nearly all actives have a fitted effect of over 60% in size
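Huh7 cells stably carrying a Rab9 promoter-luciferase reporter, 1500 cells per well in OP-MEM I with 10% FBS, treated with compound 24 hours at 37C. Luciferase activity read by luminescence after 10 minutes with Amplite reagent.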
NPC1 promoter act: activates the NPC1 promoter. AID 485313. Potency, µM (series often up to 9.22 µM), for the others: at the top dose activation, hits mostly activators. Huh7 NPC1 promoter luciferase reporter, 24 h. 2.4% of 320,000 active; also: % of control where 0% means no effect; nearly all actives have a fitted effect of over 60% in size
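Stably transfected Huh7 (NPC1 promoter→luciferase), 1500 cells/well in Opti-MEM + 10% FBS, 2 h settle, then compound 24 h at 37 °C. Luminescence after 10 min with Amplite reagent.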
SMN2 splice enh: SMN2 splice variant enhancement; Potency, µM (doses to about 46.1 µM), for inactives: at the top dose activity change, positive = activation, hits mostly activators; HEK293 SMN2-luciferase splicing reporter, luminescence, 30-36 h; AID 1458; 2.8% of 210,000 active; also: % of control where 0% means no effect; nearly all actives have a fitted effect of over 55% in size
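HEK293 cells carry an SMN2 minigene-luciferase reporter in which exon 7 inclusion puts luciferase in frame. Cells were seeded at 2000 cells/well, attached for 10-12 hours, then exposed to compounds for 30-36 hours at 37C before ONE-Glo luminescence.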
ELG1 genotoxic: induces genotoxicity in HEK293T cells with luciferase-tagged ELG1; HEK293T ELG1-luciferase reporter, luminescence, 16 h; Potency, µM (doses to about 46 µM), inactives show at the highest dose activity change, positive = activation, hits mostly activators; 1.3% of 330,000 active; AID 504466; also: % of control where 0% means no effect; nearly all actives have a fitted effect of over 60% in size
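Luminescence read-out: rising ELG1-luciferase signal, reflecting elevated ELG1 protein under genetic stress, flags genotoxic compounds. Cells were treated for 16 hr at 37 °C before ONE-Glo detection.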
Starred values were filed as active, the others as inactive; ? = inconclusive; nt = no result shown; [ ] = another dose, or the depositor's remark. Calls follow the shape of the dose curve; as a rule, active = well fitted curve in the direction sought with a large enough effect; inconclusive = small, poorly fitted or top-dose-only effect, or another doubt; inactive = no such curve, though single readings can be large; an effect the other way counts as inactive or inconclusive. Potency is read from the fitted curve at half-maximal effect.

SMILES | FLuc counter | Rab9 prom act | NPC1 promoter act | SMN2 splice enh | ELG1 genotoxic
Cc1ccc(Nc2ncc3c(n2)CC(c2ccco2)CC3=O)c(C)c1 (centres undefined) | 0.0% | 0.5% | -3.6% | nt | -1.5%
O=c1c(-c2ccc(F)cc2)coc2c3c(ccc12)OCCO3 | ? | 1.26µM* | 3.55µM* | ? | 2.59µM*
Cc1ccc(/C=C/C(=O)Nc2nccs2)o1 | 8.49µM* | 1.78µM* | 2.82µM* | 11.2µM* | ?
NNc1nc(-c2ccccc2)cc(-c2ccc(Br)cc2)n1 | ? | -2.9% | -4.0% | nt | -8.8%
O=C(C1CCN(S(=O)(=O)c2ccc(Br)s2)CC1)N1CCCCC1 | 0.8% | 4.5% | 4.1% | nt | -6.7%
CCN(CC)c1ccc(-n2nc3cc(C)c(NC(=O)c4ccccc4C)cc3n2)c(C)c1 | 7.1% | nt | nt | 6.31µM* | nt
CC(=O)c1ccc(NS(=O)(=O)c2cccc(C(=O)Nc3ccccc3C(=O)O)c2)cc1 | -18.2% | -0.8% | 0.0% | nt | -11.3%
Cc1ccn2cc(-c3ccc(Br)cc3)nc2c1 | 0.151µM* | 0.562µM* | 2.82µM* | nt | ?
CN(C)CCNC(=O)Cc1c(C(=O)O)n(C)c2ccccc12 | 3.1% | 4.5% | -3.1% | 9.8% | -0.1%
COc1cc(C(=O)Nc2ccc3c(c2)OCCO3)ccc1OC(C)C | 7.57µM* | 3.16µM* | ? | 11.2µM* | ?
Cc1ccccc1NC(=O)c1nnn(-c2ccc3c(c2)OCCO3)c1N | 6.01µM* | 0.891µM* | 1.26µM* | nt | 4.9%
CCCCN(C(=O)c1cccc(C)c1)c1c(N)n(CCC)c(=O)[nH]c1=O | -2.4% | -9.2% | -0.6% | nt | 0.0%
O=C(CCC(=O)c1cccs1)NC(c1ccccc1)c1ccccc1 | 0.0% | -2.0% | -0.7% | -9.2% | 0.6%
Nn1c(-c2cccs2)nc2sc3c(c2c1=O)CCCC3 | 2.39µM* | 6.31µM* | 0.8% | 6.31µM* | 2.31µM*
COc1ccc(C(=S)N2CCC(C(N)=O)CC2)cc1Br | -8.2% | -1.4% | -5.3% | 1.6% | 4.7%
S=C(c1ccc(-c2cccc(Cl)c2)o1)N1CCOCC1 | 5.36µM* | 3.55µM* | 3.16µM* | 25.1µM* | 3.55µM*
CCC(=O)NCCc1nc2cc(NC(=O)c3ccc(Cl)cc3)ccc2n1C | 10.7µM* | 0.631µM* | 1.78µM* | nt | ?
CC(C)CC(C)NNC(=O)c1cc2ccccc2[nH]1 (centres undefined) | 0.0% | 2.3% | 7.3% | 2.7% | -1.7%
COc1ccc(/C=N/N2C(=O)c3ccccc3C2=O)cc1 | 2.13µM* | -0.9% | 0.6% | -1.1% | -3.9%
Cc1cccc(/C=N/n2c(C)nnc2C)c1 | 2.8% | 3.1% | -2.3% | 1.4% | 3.1%
Cc1ccc(C(=O)CSc2ccc(-c3ccccc3)nn2)cc1 | ? | 0.4% | 2.2% | 7.4% | 1.8%
O=c1c2ccccc2nc2ccc(NCc3ccco3)nn12 | 10.7µM* | ? | ? | 14.1µM* | ?
CCCCOC(=O)Nc1ccc(N2CCCCC2)cc1 | 3.01µM* | 3.16µM* | 2.24µM* | 11.2µM* | ?
CCOC(=O)CNC(=O)CSc1nnc(NC(=O)c2ccccc2Cl)s1 | 10.7µM* | ? | 23.9% | ? | ?
CC(NC(=O)c1ccccc1)C(=O)OCC(=O)c1ccc(Br)cc1 (centres undefined) | -9.9% | 17.3% | -1.8% | nt | 6.1%
SMILES | FLuc counter | Rab9 prom act | NPC1 promoter act | SMN2 splice enh | ELG1 genotoxic
COc1cccc2cc(-c3ccccc3)c(=O)oc12 | 8.49µM* | 2.82µM* | 2.51µM* | 11.2µM* | ?
Cc1ccccc1NC(=O)CCN1C(=O)c2ccccc2C1=O | 3.8% | 0.4% | -8.2% | nt | 4.4%
Cc1ccc(NC(=O)c2noc3c2CCCCC3)cc1C | 1.07µM* | 0.631µM* | 0.398µM* | 7.94µM* | ?
Cc1ccc2oc(-c3ccc(Cl)c(NC(=O)c4cc5ccccc5o4)c3)nc2c1 | 12µM* | nt | nt | 6.0% | nt
COc1cc(SC)ccc1C(=O)Nc1ccc(S(=O)(=O)N2CCCC2)cc1 | -6.9% | -4.2% | -0.1% | -20.0% | 17.6%
Clc1ccc2nc3c4ccccc4cnn3c2c1 | 1.9µM* | -2.8%[1.84 µM] | 10.4% | 2.82µM* | 8.2µM*
CCc1nnc(NS(=O)(=O)c2ccc(NC(=O)c3ccccc3)cc2)s1 | ? | -2.5% | -3.7% | nt | -0.1%
CCC(C)c1ccc(NC(=O)c2cccs2)cc1 (centres undefined) | 0.675µM* | 0.447µM* | 0.398µM* | 7.94µM* | 0.731µM*
CCOC(=O)c1[nH]c(C)c(C(=O)/C=C/c2ccc(C(=O)O)cc2)c1C | 13.5µM* | -3.4% | 5.7% | nt | 22.3%
O=C(NCc1ccco1)c1ccc(Cn2c(SCc3ccc(F)cc3)nc3cccnc32)cc1 | 6.01µM* | nt | nt | nt | nt
CCCCOC(=O)Sc1nc2ccccc2o1 | 15.1µM* | -11.5% | -1.9% | 12.7% | -7.0%
C/C=C\C=C/C(=O)Nc1cccc(C2=NOC3(C2)C[C@@H](C(N)=O)N(C(=O)/C=C/CC)C3)c1 (some centres undefined) | 16.9µM* | 10.4% | 1.7% | nt | 4.5%
Cc1ccc2sc(NC(=O)c3ccc4c(c3)OCCO4)nc2c1C | 2.69µM* | nt | nt | nt | nt
COC(=O)N/N=C/c1cc(C)n(-c2ccccc2)c1C | 8.49µM* | ? | 24.9% | -0.6%[1.84 µM] | ?
COc1ccc(N2C(=O)C(OC(C)=O)C2c2ccc(C)cc2)cc1 (centres undefined) | 0.9% | -2.1% | -0.5% | 18.4% | -0.9%
Cc1cc(C)c(NC(=O)c2ccc3c(c2)CCN3S(C)(=O)=O)c(C)c1 | 0.2% | 0.2% | 0.4% | nt | -5.1%
O=C(Cn1nnc(-c2ccc(OCc3ccccc3F)cc2)n1)N1CCOCC1 | 2.69µM* | ? | ? | 13.4% | ?
CN(C(=O)c1cccnc1)c1nnc(-c2ccccn2)s1 | 19µM* | ? | ? | nt | ?
O=C(COc1ccccc1)NC(=S)N1CCc2ccccc21 | ? | 17.4% | 12.1% | ? | 2.6%
CCOC(=O)N1CCC(N2Cc3cccc(C(=O)O)c3C2=O)CC1 | 1.4% | 2.2% | 2.0% | 0.3% | -7.3%
N#Cc1c(-n2ncnc2-c2cccc(Cl)c2)sc2c1CCCCC2 | 1.51µM* | nt | nt | 0.9% | nt
CCNC(=S)N/N=C/c1ccccc1[N+](=O)[O-] | 3.3% | 1.0% | -0.2% | 12.2% | -0.4%
CCSc1cc(C2C(C#N)=C(N)OC(C)=C2C(=O)OC)c(C)o1 (centres undefined) | -0.5% | -0.6% | -1.1% | nt | 6.8%
Cc1[nH]c2ccccc2c1C1=CN2CCS(=O)(=O)N=C2S1 | 3.1% | -8.4% | -3.3% | -21.5% | -0.7%
COc1cccc(Cn2c(=O)c(-c3cccs3)nc3cnc(N4CCN(C)CC4)nc32)c1 | nt | nt | nt | -2.8% | nt
Cc1ccc(NC(CC(=O)c2ccccc2)c2ccc(F)cc2)cc1 (centres undefined) | -1.0% | 0.2% | 3.1% | 8.8% | -0.7%
CN(C)S(=O)(=O)c1ccc(NC(=S)NC(=O)c2ccc(Br)o2)cc1 | -14.7% | 1.8% | -7.8% | 11.8% | -5.0%
CCOc1cc(-c2cc(C(=O)O)c3c(-c4ccccc4)[nH]nc3n2)ccc1O | ? | nt | nt | 5.1% | nt
O=[N+]([O-])c1cccc(-c2ccc(C(=S)N3CCN(c4ccccc4)CC3)o2)c1 | ? | -0.9% | 7.7% | nt | -7.8%

Bioassay records: PubChem BioAssay, National Center for Advancing Translational Sciences (NCATS)
